Measurements as given in PubChem BioAssay AID602475 (National Center for Advancing Translational Sciences (NCATS), 2012).
Results filed as inconclusive are left out. Where a call stands in place of a potency, no number is given. Calls of active or inactive are those of the source. Calls come from the whole dose curve; as a rule, active = well fitted inhibition curve with a large enough effect; inconclusive = small, poorly fitted or top-dose-only effect; inactive = no such curve, though single readings can be large or run the other way.

What follows are compounds tested against Luciferin 4-monooxygenase (Photinus pyralis) (UniProt P08659) (assay: FLuc inhibitory activity for the follow-up compounds in a biochemical assay with an in-house formulation of detection reagent). Conditions: purified FLuc, luminescence; series mostly up to 25.6 µM.
Chain of Luciferin 4-monooxygenase (Photinus pyralis) (P08659 whole entry, looked up): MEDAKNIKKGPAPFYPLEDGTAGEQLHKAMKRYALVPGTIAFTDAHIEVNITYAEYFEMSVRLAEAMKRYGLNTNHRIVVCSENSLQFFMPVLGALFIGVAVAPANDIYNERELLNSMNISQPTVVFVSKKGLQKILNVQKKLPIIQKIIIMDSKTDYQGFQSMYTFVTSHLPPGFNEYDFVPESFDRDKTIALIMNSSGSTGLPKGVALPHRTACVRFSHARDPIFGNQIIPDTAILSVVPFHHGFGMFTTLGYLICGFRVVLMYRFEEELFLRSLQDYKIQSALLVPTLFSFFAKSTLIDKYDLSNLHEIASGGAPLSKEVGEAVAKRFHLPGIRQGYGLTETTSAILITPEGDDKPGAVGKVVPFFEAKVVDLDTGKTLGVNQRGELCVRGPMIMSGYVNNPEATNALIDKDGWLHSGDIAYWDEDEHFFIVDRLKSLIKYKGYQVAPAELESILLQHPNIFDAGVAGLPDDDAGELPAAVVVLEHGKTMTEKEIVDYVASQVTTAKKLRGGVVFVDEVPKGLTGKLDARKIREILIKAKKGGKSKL
Source text: NCGC Assay Overview: Firefly (Photinus pyralis) luciferase is one of the most commonly used transcriptional reporters. It is considered one of the more dynamically responsive reporters - that is, responsive to changes in reporter transcription - as it requires no post-translational modifications and is enzymatically active directly after protein synthesis (Wood, 1998). With no endogenous expression in mammalian cells and without the requirement of external excitation, it offers very little background signal, thus generally providing excellent signal to background for most assays. Previous profiling work to determine the prevalence of compounds that affect FLuc enzymatic activity (PubChem AID 411) identified that ~3% of the MLSMR library (then at ~72K) inhibited FLuc (Auld et al., 2008). […] Of the compounds identified in this profile that inhibited FLuc, 151 compounds were selected for further analysis, in an effort to better understand their mode of inhibiting FLuc. The assay described here was to determine the activity of the compounds in a FLuc assay that used an in-house formulation of detection reagent.
NCGC Assay Protocol Summary: Reagents: 300mM Tris-HCl, 300mM Trizma base, 300mM MgCl, 1% Triton-X100, 5mM DTT, 500uM Coenzyme A trilithium salt (Sigma #C3019),450uM ATP (Sigma #A7699), 1mM D-luciferin sodium salt monohydrate (Biosynth #L8240); 10nM P. pyralis luciferase (Sigma #L9506) Control compounds used were two known firefly luciferase inhibitors (3-(5-(3-chlorophenyl)-1,2,4-oxadiazol-3-yl)benzoic acid and 5-(2-fluorophenyl)-3-phenyl-1,2,4-oxadiazole), and DMSO. Assay Summary: Six microliters of buffer containing firefly luciferase (final concentrations: 50mM Tris acetate, 10nM P. pyralis luciferase) are dispensed into each well of a Greiner white, solid-bottom 1536-well format plate using a flying reagent dispenser (FRD). These assay plates were then treated with 23nL of compound or DMSO using a Kalypsys pin tool, which allows for delivery of a 12-point intraplate titration of each compound to the assay plate (quantitative HTS), with final compound concentrations ranging from approximately ~25uM to 0.1nM. Three microliters of 3X in-house detection reagent was then delivered by FRD to each well (final concentrations in assay: 300mM Tris-HCl, 300mM Trizma base, 300mM MgCl, 1% Triton-X100, 5mM DTT, 500uM Coenzyme A trilithium salt, 450uM ATP, 1mM D-luciferin sodium salt monohydrate). Luciferase activity was then measured using a ViewLux CCD imager (PerkinElmer), with an average exposure time of 2-30 seconds (2X binning, medium/high gain).

SMILES | Potency
O=C(Nc1ccccc1C(=O)O)c1cccc(NC(=O)c2ccccc2Cl)c1 | inactive
CC(=O)Oc1ccc(C(=O)Nc2ccccc2C(=O)Nc2cccc(C(=O)O)c2)cc1 | inactive
Cc1ccc2nc(-c3ccc(N)cc3)sc2c1 | 4.91 µM (active)
COc1ccc(C(=O)Nc2cccc(C(=O)O)c2)cc1S(=O)(=O)N1CCCC1 | inactive
CN(C)c1cccc(C(=O)Nc2ccc(-c3nc4ccccc4s3)cc2)c1 | inactive
COc1ccc(C(=O)Nc2ccccc2C(=O)N/N=C/c2ccc(O)c(OC)c2)cc1 | 0.011 µM (active)
O=C(COC(=O)c1ccccc1[N+](=O)[O-])c1ccc2c(c1)OCO2 | 0.0619 µM (active)
Nc1ccccc1-c1nc2ccccc2s1 | inactive
COc1ccc(NS(=O)(=O)c2cccc(C(=O)Nc3ccccc3C(=O)O)c2)cc1 | inactive
O=C(Nc1ccccc1C(=O)O)c1ccccc1 | inactive
CN(C)S(=O)(=O)c1ccc(C(=O)Nc2cccc(C(=O)O)c2)cc1 | inactive
COc1ccc2nc(NC(=O)c3nc(S(=O)(=O)Cc4ccc(C)cc4)ncc3Cl)sc2c1 | inactive
Cc1cccc(C(=O)Nc2ccc(-c3nc4ccccc4s3)cc2Cl)c1 | inactive
O=C(O)c1cccc(NC(=O)c2cccc(S(=O)(=O)N3CCc4ccccc4C3)c2)c1 | inactive
CCCC(=O)Nc1nc2ccc(OCC)cc2s1 | inactive
Cc1ccc(S(=O)(=O)N2CCN(C(=O)c3ccccc3-c3nc4ccccc4s3)CC2)c(C)c1 | inactive
O=C(Nc1ccccc1C(=O)O)c1cccc(S(=O)(=O)Nc2ccc(Br)cc2)c1 | inactive
O=C(O)c1cccc(NC(=O)c2cccc(S(=O)(=O)N3CCc4ccccc43)c2)c1 | inactive
O=C(O)c1cccc(NC(=O)c2cccc(S(=O)(=O)Nc3cccc(F)c3)c2)c1 | inactive
O=C(Nc1ccccc1C(=O)Nc1ccccc1C(=O)O)c1ccccc1 | inactive

SMILES | Potency
O=C(O)c1cccc(NC(=O)c2ccc(COc3ccc(Cl)cc3)cc2)c1 | inactive
Cc1ccc(C(=O)Nc2ccc(C(=O)O)cc2)cc1S(=O)(=O)Nc1ccccc1 | inactive
COc1ccc2nc(NC(=O)c3ccco3)sc2c1 | 6.94 µM (active)
CCOc1ccc2nc(NC(=O)c3ccccc3)sc2c1 | 6.19 µM (active)
CCc1noc(C)c1C(=O)Nc1nc2ccc(OC)cc2s1 | inactive
Cc1c(NC(=O)c2cc(-n3cnnc3)ccc2Cl)cccc1-c1nc2ccccc2s1 | inactive
COc1ccc(-c2nc3ccccc3s2)cc1O | 2.46 µM (active)
C/C(=N\NC(=O)c1ccccc1NC(=O)c1ccc(Cl)cc1)c1ccncc1 | 1.1 µM (active)
Cc1cccc(C(=O)Nc2ccccc2C(=O)Nc2ccc(C(=O)O)cc2)c1 | inactive
Cc1ccc(C(=O)Nc2cccc(C(=O)O)c2)cc1S(=O)(=O)N1CCCCC1 | inactive
COc1cc(C(=O)Nc2cc(C)c(O)c(-c3nc4ccccc4s3)c2)cc(OC)c1OC | inactive
Nc1cccc(-c2nc3ccc(N)cc3s2)c1 | 3.9 µM (active)
CCOc1ccc2nc(NC(=O)Cc3cccs3)sc2c1 | inactive
Oc1ccc(-c2nc3ccccc3s2)c(O)c1 | inactive
COc1ccc2nc(NC(=O)c3cccc(S(=O)(=O)N4CCOCC4)c3)sc2c1 | inactive
O=C(Cc1ccc(Cl)cc1)Nc1cccc(C(=O)Nc2ccccc2C(=O)O)c1 | inactive
COc1ccc2nc(NC(=O)c3cccs3)sc2c1 | inactive
CCOc1ccc2nc(NC(=O)c3ccccn3)sc2c1 | 3.9 µM (active)
COc1ccc(CC(=O)Nc2ccc(-c3nc4ccccc4s3)c(C)c2)cc1 | 11 µM (active)
Cc1c(C)c2ccc(OCC(=O)Nc3ccccn3)c(C)c2oc1=O | 0.0874 µM (active)
